We go through 100 compounds from PubChem BioAssay AID425 (Sanford-Burnham Center for Chemical Genomics, 2006).

Where “and” joins values, the source holds several entries; their conditions need not be identical. Equal values may be shown once. The whole screen tested about 110,000 compounds, of which about 190 (0.17%) were called active. The sample holds actives, similar compounds and a random draw of the others, so the mix is not that of the screen. Rule as the data show it: active = inhibition above about 50%; inactive = the rest. Measured potencies and affinities stand elsewhere.

Chain of Dual specificity protein phosphatase 6 (Rattus norvegicus) (Q64346 whole entry, looked up): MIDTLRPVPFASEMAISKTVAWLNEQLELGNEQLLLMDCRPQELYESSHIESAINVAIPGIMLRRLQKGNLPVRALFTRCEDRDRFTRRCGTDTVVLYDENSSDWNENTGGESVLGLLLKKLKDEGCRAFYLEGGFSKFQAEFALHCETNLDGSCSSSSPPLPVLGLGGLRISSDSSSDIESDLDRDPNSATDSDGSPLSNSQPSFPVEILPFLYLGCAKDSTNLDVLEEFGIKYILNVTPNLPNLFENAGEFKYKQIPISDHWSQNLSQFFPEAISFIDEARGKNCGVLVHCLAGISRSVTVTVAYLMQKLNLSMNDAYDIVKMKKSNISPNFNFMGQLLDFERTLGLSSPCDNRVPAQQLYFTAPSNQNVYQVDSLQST

This experiment addresses Dual specificity protein phosphatase 6 (Rattus norvegicus) (UniProt Q64346). Put plainly: MKP-3 phosphatase inhibitors, primary screen, biochemical, rat enzyme, in vitro (AID 425).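 Also: plate controls were vehicle for no effect and reference inhibitor for full effect.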 Conditions: recombinant MKP-3 phosphatase activity, fluorescence; at 20 µM; hits give high values.
The inhibition is the relative decrease from the control value, in per cent. With `C/C(O)=C\C(N)=N/c1nc(C)cc(C)n1`, the inhibition is 2.7% (inactive). The result for `c1ccc2c(-n3cnnn3)cccc2c1` reads -8.8% (inactive). The result for `COc1ccc2nc(SCC(=O)Nc3ccccc3)[nH]c2c1` reads -2.1% (inactive).

With `CC(=O)NC1=C(Cl)C(=O)c2ccccc2C1=O`, the inhibition is 106% (active). Then `CCN1C(=O)NC(c2cccnc2)C(C(=O)OC)=C1C` (stereo not given), with -5.5% (inactive). Consider `CC(=O)N(C1=C(Cl)C(=O)c2ccccc2C1=O)c1ccc(Br)cc1`, for which the inhibition was 21.1% (inactive). The result for `Cc1ccc(C)n1-c1ccc(Cl)c(C(=O)O)c1` reads 71.5% (active); that for `O=C(O)c1ccccc1NCN1C(=O)C2CC=C(Cl)CC2C1=O` (stereo not given), 5.2% (inactive). Consider `COc1cc(F)ccc1S(=O)(=O)N1CCCCCC1`, for which the inhibition was -0.1% (inactive).

With `CCOc1cccc(/C=N\NC(=O)Cc2cccn2C)c1O`, the inhibition is 2.2% (inactive). For `CCOc1ccc2nc(Nc3nc(O)c(C)c(=O)[nH]3)nc(C)c2c1`, the inhibition is 0.7% (inactive). The result for `CCSc1nnc(Cn2c(=O)sc3ccccc32)n1C` reads 0.4% (inactive). The result for `Cc1cc(C)n(C(=O)CNC(=O)c2ccco2)n1` reads 1.1% (inactive) and -4% (inactive). On to `COC(=O)c1c(N=CN(C)C)c(C#N)c(C)n1-c1ccccc1`, for which the inhibition was 4.3% (inactive).

As to `Cc1c(Cl)cccc1N=C1NC(=O)/C(=C/c2ccc(OC(C)C)cc2)S1`, the inhibition is 3.5% (inactive). On to `O=C1NC(=O)N(c2ccccc2F)C(=O)/C1=C/c1ccc(OCc2cccc(C(=O)O)c2)cc1`, for which the inhibition was 0.8% (inactive). Consider `Cc1cccc(C=Nc2ccc(O)cc2)c1`, for which the inhibition was 118% (active). With `O=C(O)C1Nc2c(C(=O)N3CCCC3)cccc2C2C=CCC12` (stereo not given), the inhibition is 5% (inactive). The result for `NC(=O)c1ccccc1NC(=O)c1ccc(Cl)cc1[N+](=O)[O-]` reads -1.7% (inactive). The result for `O=C1NC(=O)N(c2ccccc2F)C(=O)/C1=C/c1ccc(I)o1` reads 12.9% (inactive); that for `O=C(NCC1CCCO1)c1cc2nc(-c3ccc([N+](=O)[O-])cc3)cc(C(F)(F)F)n2n1` (stereo not given), 95.8% (active); that for `O=C1NC(=O)N(c2ccc(Cl)cc2)C(=O)/C1=C/c1ccc(I)o1`, 23.6% (inactive). The result for `N#Cc1c(N)nc(SCC(=O)c2ccccc2)c(C#N)c1-c1ccc(Cl)cc1` reads 6.2% (inactive). On to `CC1=CC(=O)C=C/C1=N\OS(=O)(=O)c1ccccc1`, for which the inhibition is 8.7% (inactive).

In the case of `O=C1NC(=S)N/C1=C/c1ccc(-c2cc([N+](=O)[O-])ccc2Cl)o1`, the inhibition was 36.3% (inactive).

In the case of `O=C(NC1(O)C(=O)c2ccccc2C1=O)c1ccccc1`, the inhibition is 21.6% (inactive). As to `CCc1ccc(N2C(=O)/C(=C/c3ccc(I)o3)C(=O)NC2=S)cc1`, the inhibition is 104% (active).

For the compound `COc1ccc(OC)c(CN2C(=O)c3ccccc3C2C(=O)NCc2cccnc2)c1` (stereo not given), the inhibition is -10.2% (inactive). As for `CN(C)S(=O)(=O)c1cc(C(=O)NCC2CCCO2)c(Cl)cc1Cl` (stereo not given), the inhibition is -1.6% (inactive). Then `Cc1ccc(S(=O)(=O)/N=C2/C=C(Cl)C(=O)c3ccccc32)cc1`, with 52.7% (active). The result for `CCOc1ccc(N2C(=O)/C(=C/c3ccc(OCc4cccc(C(=O)O)c4)cc3)C(=O)NC2=S)cc1` reads -1.9% (inactive); that for `CCn1c(N)nc2c1c(=O)n(C)c(=O)n2C`, -1.5% (inactive). As for `COc1ccc(/C=C(\NC(=O)c2ccccc2)C(=O)NCC(C)C)cc1OC`, the inhibition was 3% (inactive). Turning to `COCCn1c(SCC(=O)Nc2cccc(OC)c2)nnc1-c1ccc(Cl)cc1`, the inhibition was -2.5% (inactive). Then `CCCCCCCCNC(=O)CCC(=O)O`, with -1.5% (inactive).

Consider `O=[N+]([O-])c1ccc(C=NC23CN4CN(CN(C4)C2)C3)s1`, for which the inhibition is 94.6% (active). The result for `O=C(O)c1cc(-c2ccc(/C=N/Nc3ccc([N+](=O)[O-])cn3)o2)ccc1Cl` reads 7.3% (inactive); that for `COc1ccc(Cn2c(C)ccc2C)cc1`, 0.3% (inactive). The result for `Oc1ccc(N=Cc2cc(Br)cc(Br)c2O)cc1` reads 9.6% (inactive). Then `O=C(O)c1cccc2c1NC(c1ccc([N+](=O)[O-])cc1)C1CC=CC21` (stereo not given), with 71.1% (active); and `O=C(O)c1ccc(NC2=C(N3CCCCC3)C(=O)c3ccccc3C2=O)cc1`, with 1.7% (inactive).

Regarding `O=C1c2ccccc2-c2onc3c(Br)cc(O)c1c23`, the inhibition was 87.7% (active).

For the compound `Cc1cc(C)n(Cc2ccc(C(=O)O)o2)n1`, the inhibition was -6.7% (inactive).

With `O=C1NN(c2ccccc2)C(=O)/C1=C/c1ccc(-c2ccccc2[N+](=O)[O-])o1`, the inhibition was 16% (inactive). The result for `NC(=O)C1CCN(C(=O)CN2CCCc3ccccc32)CC1` reads 1.6% (inactive). Consider `CCCc1nc(SCC(=O)c2ccc(OC)cc2)c2c(=O)n(C)c(=O)n(C)c2n1`, for which the inhibition was -2.4% (inactive). The result for `Cc1ccc(C2SCC(=O)N2CCCN(C)C)cc1` (stereo not given) reads -0.2% (inactive); that for `O=C1NN(c2ccccc2)C(=O)/C1=C/c1ccc(-c2ccccc2)o1`, 7.9% (inactive); that for `COc1cc(/C=C2\SC(=Nc3ccc(C)c(Cl)c3)NC2=O)ccc1O`, 3.3% (inactive). As to `COc1ccc(/C=C2\SC(=O)N(CC(=O)Nc3nccs3)C2=O)cc1OC`, the inhibition is 0% (inactive). The result for `O=S1(=O)N=C2CCCN2C(c2ccc(F)cc2)N1` (stereo not given) reads -14.7% (inactive). The result for `O=C1C=C(C(c2ccccc2)c2ccccc2)C(=O)c2ccccc21` reads 6.7% (inactive); that for `O=[N+]([O-])c1ccc(C2Nc3ccc([N+](=O)[O-])cc3C3C=CCC32)cc1` (stereo not given), 6.6% (inactive); that for `O=C(O)COc1ccc(N2C(=O)c3c(Cl)c(Cl)c(Cl)c(Cl)c3C2=O)cc1`, 2.1% (inactive). For `O=C(O)c1cccc(N2C(=O)CCC2=O)c1`, the inhibition is -5.5% (inactive).

`CCOC(=O)CNC(=S)Nc1ccc(F)cc1`: the inhibition is 1.8% (inactive). The result for `CCCCCCCC(=O)N/N=C/c1c[nH]c2ccccc12` reads 4.3% (inactive); that for `Cc1cc(Br)cc(C)c1NC(=O)c1ccc2c(c1)OCCO2`, 82.6% (active); that for `CCOc1ccc(N2C(=O)NC(=O)/C(=C\c3ccc(I)o3)C2=O)cc1`, 5.3% (inactive). With `Cc1cc2c(cc1Br)NC(=O)C2=O`, the inhibition is 1.5% (inactive). The result for `CC(=O)c1ccc(NC(=O)c2ccc(-c3ccc(Br)cc3)o2)cc1` reads 10.6% (inactive); that for `CCOc1ccc(NC(=O)CSC(N)=O)cc1`, -0.4% (inactive); that for `Oc1c(Br)cc(Cl)cc1C=Nc1cccc2nsnc12`, 42.7% (inactive). Turning to `O=c1[nH]c(=S)n(-c2cccc(Cl)c2)c(O)c1/C=C1/C=CC=N1`, the inhibition was 9% (inactive). Then `CCc1c(C)nc2c(OC)cccc2c1Cl`, with 2.1% (inactive). Regarding `COC(=O)c1cc2c([nH]c3ccccc32)c(C)n1`, the inhibition is -4% (inactive).

As for `O=C1NC(=S)S/C1=C\c1ccc(-c2ccc(Cl)c(C(=O)O)c2)o1`, the inhibition is 10.9% (inactive).

Take `Cn1c(=O)oc2cc(S(=O)(=O)Nc3ccc(Cl)cc3F)ccc21`: the inhibition was -2.1% (inactive). Consider `COc1ccc(/C=C2\SC(=O)N(CC(=O)Nc3ccc(C)cc3C)C2=O)cc1`, for which the inhibition was -0.5% (inactive). Then `CCOC(=O)c1c(NC(=S)NCc2ccccc2)sc2c1CCC2`, with 0% (inactive). The result for `Cc1cc(C)nc(Sc2c(C)nn(-c3ccccc3)c2C)n1` reads -0.6% (inactive); that for `Cc1nc(SCC(=O)Nc2ccc(F)cc2)c2oc3ccccc3c2n1`, -2.1% (inactive); that for `N#Cc1ccc2c(c1)nc1c3cccc4cccc(c(=O)n21)c43`, 66.7% (active). For the compound `Cn1c(O)c(/C=C2/C=CC=N2)c(=O)n(-c2ccccc2)c1=S`, the inhibition was 95.6% (active). Regarding `COC(=O)c1cc(C(=O)OC)cc(S(=O)(=O)O)c1`, the inhibition is -0.1% (inactive). For the compound `O=C(Nc1nncs1)c1cc(-c2ccccc2Cl)nc2ccccc12`, the inhibition was 1.9% (inactive). As to `O=C(CSc1nc2ccc(N3C(=O)c4ccccc4C3=O)cc2s1)Nc1cccc([N+](=O)[O-])c1`, the inhibition was 14.1% (inactive).

Take `O=C1N=C(N=Nc2c(O)[nH]c3ccccc23)S/C1=C/c1ccc(Br)cc1`: the inhibition was 53.2% (active). The result for `COc1cc(/C=C2/SC(=S)N(CC(=O)Nc3cccc(C(=O)O)c3)C2=O)cc(OC)c1OC` reads 1.9% (inactive); that for `CC1CCN(C(=O)CSc2nc3c(cnn3-c3ccccc3)c(=O)[nH]2)CC1`, -9.5% (inactive). `Cc1ccccc1NC(=O)CCCN1C(=O)/C(=C/c2cccc3c2OCO3)SC1=S`: the inhibition is 4.3% (inactive). Then `CCc1ccc(S(=O)(=O)Nc2ccc(OC(=O)c3ccc(Cl)cc3)cc2)cc1`, with 0.4% (inactive); and `Cc1ccc(C)n1-c1ccccc1C(=O)O`, with 72.7% (active); and `O=C(COc1ccc(=O)n(-c2ccccc2)n1)Nc1ccccc1`, with 1.2% (inactive). Then `CC(=O)Nc1ccc2c(c1)C1C=CCC1C(C(=O)O)N2` (stereo not given), with 3% (inactive); and `CCC(C(=O)NC1CCCC1)N(C(=O)Cn1nnc(-c2ccc(C)o2)n1)C(C)(C)C` (stereo not given), with -14.3% (inactive); and `COc1cccc(/C=N/n2c(SC)nnc2-c2ccccc2)c1O`, with -6.8% (inactive). The result for `CCOC(=O)Cc1csc(NC(=O)CN(C)S(=O)(=O)c2cccc3cccnc23)n1` reads -9.4% (inactive); that for `Cc1ccc(C)c(Nc2nc3c(s2)CCCC3)c1`, -4% (inactive); that for `Cc1ccc(S(=O)(=O)N=C2C=CC(=O)C=C2)c(C)c1`, 7.6% (inactive). Turning to `O=C(O)C1Nc2ccc([N+](=O)[O-])cc2C2C=CCC12` (stereo not given), the inhibition is 63.7% (active). Then `COc1ccc(C2NC(=O)NC(C)=C2C(=O)Nc2ccccc2C)cc1OC` (stereo not given), with -0.4% (inactive). Then `Cc1cc(/C=C2\C(=O)NC(=S)N(c3cccc(Cl)c3)C2=O)c(C)n1C`, with -0.4% (inactive); and `COC(=O)c1ccccc1NC(=O)c1ccccc1C`, with 0.2% (inactive). Then `Cc1cc([N+](=O)[O-])ccc1N1C(=O)c2ccccc2C1=O`, with -1.5% (inactive); and `Cc1ccc(-n2ncc(C(=O)N3CCc4ccccc4C3)c2NC(=O)c2ccco2)cc1C`, with -7.8% (inactive).

For `O=C(O)C1Nc2c(Cl)cc(Cl)cc2C2C=CCC12` (stereo not given), the inhibition is 98.5% (active). The result for `Cc1ccccc1N1C(=O)/C(=C\c2cccs2)SC1=S` reads 0.2% (inactive); that for `O=C(c1oc2ccccc2c1N1CCCCC1)N1CCCCC1`, 2.6% (inactive); that for `COc1cc2c(C#N)c(N3CCOCC3)nc(N)c2c(N)n1`, -5.5% (inactive).
